Out of some 310,000 compounds screened, about 14,000 (4.5%) showed an effect of 50% or more. The effect is printed as a negative number. This is one part of a sample in which strong results are shown more often than they occur.
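Also: peak tail current of the secondary pulse compared with the same well before compound.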

human ether-à-go-go-related gene (hERG) potassium channel, sequence (Q12809 whole entry, looked up): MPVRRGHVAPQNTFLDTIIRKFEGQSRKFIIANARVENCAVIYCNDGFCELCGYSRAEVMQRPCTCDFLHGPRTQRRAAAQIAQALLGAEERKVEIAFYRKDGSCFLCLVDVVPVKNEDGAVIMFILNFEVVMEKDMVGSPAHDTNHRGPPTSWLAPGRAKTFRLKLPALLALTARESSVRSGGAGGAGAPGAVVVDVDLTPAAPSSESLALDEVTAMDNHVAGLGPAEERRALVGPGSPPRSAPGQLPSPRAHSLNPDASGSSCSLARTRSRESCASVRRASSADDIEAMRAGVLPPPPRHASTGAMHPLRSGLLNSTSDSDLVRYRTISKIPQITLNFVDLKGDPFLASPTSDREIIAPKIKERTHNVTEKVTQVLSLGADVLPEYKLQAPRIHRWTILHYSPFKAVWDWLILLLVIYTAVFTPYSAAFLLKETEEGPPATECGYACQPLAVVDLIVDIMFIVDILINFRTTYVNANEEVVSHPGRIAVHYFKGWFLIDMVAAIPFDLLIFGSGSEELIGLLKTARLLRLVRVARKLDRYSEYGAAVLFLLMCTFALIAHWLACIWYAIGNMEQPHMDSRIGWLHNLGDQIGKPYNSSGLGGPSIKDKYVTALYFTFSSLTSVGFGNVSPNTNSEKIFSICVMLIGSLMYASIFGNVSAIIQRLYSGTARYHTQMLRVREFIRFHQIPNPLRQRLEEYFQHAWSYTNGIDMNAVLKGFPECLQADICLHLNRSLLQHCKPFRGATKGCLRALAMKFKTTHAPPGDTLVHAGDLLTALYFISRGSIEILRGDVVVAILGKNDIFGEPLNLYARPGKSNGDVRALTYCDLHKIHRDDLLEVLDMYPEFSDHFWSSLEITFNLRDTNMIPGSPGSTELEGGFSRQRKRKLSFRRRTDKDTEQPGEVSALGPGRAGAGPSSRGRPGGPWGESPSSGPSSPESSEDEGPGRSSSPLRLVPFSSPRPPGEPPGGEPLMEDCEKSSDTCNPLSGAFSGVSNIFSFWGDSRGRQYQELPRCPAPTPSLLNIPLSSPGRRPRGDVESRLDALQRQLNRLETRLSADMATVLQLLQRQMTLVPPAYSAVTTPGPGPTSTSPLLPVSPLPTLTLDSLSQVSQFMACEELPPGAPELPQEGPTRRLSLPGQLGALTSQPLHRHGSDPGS

The experiment has as its target human ether-à-go-go-related gene (hERG) potassium channel (human, UniProt Q12809). Kind of experiment: primary screen, population patch clamp on CHO cells stably expressing hERG; higher = less effect of the substance.
For `c1ccc2c(c1)c1ccccc1n1c(-c3ccc4c(c3)OCO4)nnc21`, the “hERG current change (%, negative = inhibition) at 10uM” value is reported as 3.9%. Take `OCC1(CCc2ccccc2)CCN(Cc2cnc(N3CCCC3)s2)CC1`: the “hERG current change (%, negative = inhibition) at 10uM” value is -70.3%. As to `OCCC1CN(CCCn2cccn2)CCN1Cc1ccccc1` (centres unmarked), the “hERG current change (%, negative = inhibition) at 10uM” value was -8.62%.

As to `CNC(=O)c1ccccc1S(=O)c1ccccc1C#N` (centres unmarked), the “hERG current change (%, negative = inhibition) at 10uM” value was 2.49%. The result for `Cc1cccc2c(C(=O)Nn3cnnc3)cc(-c3ccccc3Cl)nc12` reads 25.8%. The result for `Cc1cccc(NC(=O)c2ccc(C(=O)Nc3cccc(C)c3)nc2)c1` reads 23.2%. In the case of `CC(=O)Nc1ccc(NC(=O)CSc2nnc3ccc(-c4ccc(F)cc4)nn23)cc1`, the “hERG current change (%, negative = inhibition) at 10uM” value was 16.8%.

With `COC(=O)Cn1cc(C(=O)c2ccccc2F)c2ccccc21`, the “hERG current change (%, negative = inhibition) at 10uM” value came out at -1.29%. Then `CCc1ccc(NC(=O)CC2C(=O)N(c3ccc(C)cc3)C(=O)N2C2CC2)cc1` (centres unmarked), with -4.46%; and `Cc1noc(/C=C/c2cccs2)c1S(=O)(=O)N1CCC(C(=O)NCCCN2CCC(C)CC2)CC1`, with -83.7%; and `CC(C)N1CCC(N2CCN(Cc3ccc(-c4ccc(Cl)cc4)o3)CC2CCO)CC1` (centres unmarked), with -64.5%.

As to `COc1ccc(C(=O)NCc2ccccc2OC)cc1`, the “hERG current change (%, negative = inhibition) at 10uM” value is -10.3%. The result for `COc1cc(-c2cc(-c3ccc(O)cc3)nc(N)c2C#N)ccc1O` reads 18.5%; that for `NC(=O)NC(=O)CSc1ccccc1`, 17.1%.

As for `CCN(CC)c1ccc(/C=N/N2CCN(c3ccccc3OC)CC2)cc1`, the “hERG current change (%, negative = inhibition) at 10uM” value is reported as 14.4%.

On to `Cn1c(=O)c2c(nc3n2CCCN3CCc2ccccc2)n(C)c1=O`, for which the “hERG current change (%, negative = inhibition) at 10uM” value is reported as -1.45%. For `COc1ccc(CN2CCN(Cc3ccccc3F)CC2)c(OC)c1.O=C(O)C(=O)O`, the “hERG current change (%, negative = inhibition) at 10uM” value is -68.5%.

Consider `O=C(Cn1c[n+](CC(=O)c2ccc([N+](=O)[O-])cc2)cn1)c1ccc([N+](=O)[O-])cc1.[Br-]`, for which the “hERG current change (%, negative = inhibition) at 10uM” value is 21.3%.

Regarding `COCCNC(=O)c1cn(C)c2ccc(S(=O)(=O)N3CCCCC3)cc2c1=O`, the “hERG current change (%, negative = inhibition) at 10uM” value is 11.1%. Then `COc1ccc(CC2(CO)CCN(Cc3cnc(-c4ccccc4C)nc3)CC2)cc1`, with -20.6%. The result for `CN(Cc1ccccc1)C(=O)c1[nH]cnc1C(=O)NCc1ccc(CNC(=O)OC(C)(C)C)cc1` reads -6.68%; that for `CCCCCC(=O)Nc1ccc(N2CCN(C(=O)c3ccccc3)CC2)cc1`, -62.8%.

For `CCC(CO)[n+]1c(C)cc(/C=C2\Sc3ccccc3N2Cc2ccccc2)cc1C.[Br-]` (centres unmarked), the “hERG current change (%, negative = inhibition) at 10uM” value was -75.6%. The result for `CCOc1ccc(N2Cc3ccccc3C2)cc1` reads -2.48%; that for `Cc1c(C(=O)NC2CCOC2)oc2c(F)cccc12` (centres unmarked), 30.1%. The result for `CSc1ncc(C(=O)Nc2cccc(Cl)c2)c(C)n1` reads 10.9%; that for `CN(Cc1ccccc1)C(=O)c1ccc(Cl)c([N+](=O)[O-])c1`, -53.5%; that for `O=C(Nc1ccc(Oc2ccccc2)cc1)C1CCN(c2c3c(nc4ncnn24)CCC3)CC1`, -55.6%. For `O=C(C1=C[C@@H](c2ccc(C(F)(F)F)cc2)C[C@@H](OCCCCO)O1)N1CCOCC1`, the “hERG current change (%, negative = inhibition) at 10uM” value amounted to -3.65%. The result for `O=C(COc1ccc(F)cc1)Nc1nnc(-c2ccncc2)s1` reads -6.52%; that for `O=C(CN1C(=O)C2CC=CCC2C1=O)Nc1ccccc1N1CCCC1` (centres unmarked), 6.41%. As to `COc1cc(C(=O)NCCCN(C)C)ccc1OCC(=O)Nc1cccc(C(F)(F)F)c1`, the “hERG current change (%, negative = inhibition) at 10uM” value is listed as -59.1%.

Take `N#Cc1ccc(NC(=O)CN2C(=O)NC(Cc3ccccc3)C2=O)cc1` (centres unmarked): the “hERG current change (%, negative = inhibition) at 10uM” value was -57.7%. For the molecule `CCC(C)NCCCOc1ccc(Cl)cc1C(C)(C)C.O=C(O)C(=O)O` (centres unmarked), the “hERG current change (%, negative = inhibition) at 10uM” value is listed as -8.48%. The result for `CCCCCCCCNC(=O)c1cnccn1` reads -7.1%; that for `COc1ccc(S(=O)(=O)N(C)c2ccc(C(=O)NC3CC3)cc2)cc1`, -12.6%. Then `O=C(N/N=C/c1cccnc1)c1ccc(NC(=O)c2cccc(Cl)c2)cc1`, with 15.3%; and `CC1(c2nnc(-c3cccc(Cl)c3)o2)CC(c2ccc(F)cc2)=NO1` (centres unmarked), with -8.47%; and `C=C(C)Cn1c(=O)c2c(nc3n2CC(C)CN3Cc2ccccc2)n(C)c1=O` (centres unmarked), with -65.6%. The result for `COc1ccccc1C(=O)N/C(=C\c1ccc(Br)cc1)C(=O)NCC(=O)O` reads 1.78%; that for `CCOC(=O)C1CCN(C(=O)c2cc3c(=O)n4ccccc4nc3s2)CC1`, -6.6%.

For `O=C(O)c1ccc2c(c1)SC1=NS(=O)(=O)CCN12`, the “hERG current change (%, negative = inhibition) at 10uM” value came out at 8.48%. Then `O=C(CCn1ccc2cc(S(=O)(=O)N3CCCC3)ccc21)NCCc1ccccc1`, with -16.9%; and `CC(C)Cc1ccc(C(C)C(=O)OCC(=O)c2c[nH]c3ccccc23)cc1` (centres unmarked), with 3.98%; and `CC(=O)Nc1cc(C(=O)N(C)Cc2ccco2)ccc1Sc1ccc(Cl)cc1`, with -66.7%. Then `CC(C)N1CCC(N2CCN(Cc3ccc4nsnc4c3)CC2CCO)CC1` (centres unmarked), with -8.62%. The result for `CCOC(=O)c1ccc(NC(=S)N(CCN2CCCCCC2)Cc2ccco2)cc1` reads -78.3%.
